Data as given in PubChem BioAssay (Tox21).
Inconclusive results are not listed. Entries that show only a call come without a potency. Some compounds were tested as several samples or in several runs, with calls that do not always agree. The source made the active and inactive calls. Calls follow the shape of the dose curve; as a rule, active = well fitted cell-killing curve with a large enough effect in the repeat runs; inconclusive = weak or mixed curves, or effect the other way; inactive = no such curve, though single readings can be large or run the other way.

Assay: qHTS assay to identify small molecule antagonists of the sonic hedgehog signaling (Shh) pathway - cell viability counter screen (AID 1259367); also: nearly all actives have a fitted effect of over 55% in size
Conditions: NIH/3T3 Gli1-Luc viability, CellTiter-Fluor, 24 h; series mostly up to 92.4 µM
Procedure, shortened: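 Seed 3T3 Gli1-Luc cells at 2,000 per well; incubate 4 hr; add compound in DMSO, then conditioned medium; incubate at 37C with 5% CO2; add CellTiter-Fluor after 23 hr; read fluorescence 1 hr later.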
Potency is read from the fitted curve at half-maximal effect.

Structure (SMILES) | Potency | viability change, negative = cytotoxic
Nc1nc2c(ncn2COCCO)c(=O)[nH]1 | inactive | 
CC(C)NC[C@@H](O)COc1ccc(CC(N)=O)cc1 | inactive | 
COC(C)=O | inactive | 
CCc1cccc(CC)c1NC(=O)CN(CC(=O)O)CC(=O)O | inactive | 
CC(=O)Oc1cc2c(s1)CCN(C(C(=O)C1CC1)c1ccccc1F)C2 (stereo not drawn) | inactive | 
CCCCCCCCCCCCCCCC[N+](C)(C)CC | 54.6 µM (active) and inactive | 
Cc1c(N)cccc1C(F)(F)F | inactive | 
Cc1c(C)c2c(c(C)c1OC(=O)c1cccnc1)CC[C@@](C)(CCC[C@H](C)CCC[C@H](C)CCCC(C)C)O2 | inactive | 
CCN(CC)C(=O)c1cc(S(=O)(=O)Cc2ccccc2)c(N2CCC(c3ccccc3)CC2)cc1N(CC)CCN(C)C | 9.58 µM (active) | 
CN1CCN2c3ccccc3Cc3ccccc3C2C1 (stereo not drawn) | inactive | 
Cc1c(F)c(N2CCNC(C)C2)cc2c1c(=O)c(C(=O)O)cn2C1CC1 (stereo not drawn) | inactive | 
O=C(O)c1cc(-c2ccc(F)cc2F)ccc1O | inactive | 
CC[N+](CC)(CC)CCOc1ccc(/C=C/c2ccccc2)cc1 | inactive | 
CCCCCCCCCCC[C@@H](C[C@@H]1OC(=O)[C@H]1CCCCCC)OC(=O)[C@H](CC(C)C)NC=O | inactive | 
Cc1cc(=O)oc2cc(O)cc(O)c12 | inactive | 
CCCCCCCC/C=C\CCCCCCCCN | inactive | 
Cc1cc(C(C)(C)C)cc(C)c1CC1=NCCN1 | inactive | 
CC(C)Cn1cnc2c(N)nc3ccccc3c21 |  | 4.21% [at 19 µM] (inactive)
CCOC(=O)NNc1ccc(N(CC)CC(C)O)nn1 (stereo not drawn) | inactive | 
O=C(O)[C@H](O)[C@@H](O)[C@H](O[C@@H]1O[C@H](CO)[C@H](O)[C@H](O)[C@H]1O)[C@H](O)CO | inactive | 
CCCCC/C=C\C/C=C\CCCCCCCC(=O)O | inactive | 
CCCCCCCCCCCCCC[N+](C)(C)C | inactive | 
C#C[C@]1(OC(C)=O)CC[C@H]2[C@@H]3CCC4=C/C(=N/O)CC[C@@H]4[C@H]3CC[C@@]21CC | inactive | 
CCCCCCCCCCCCCC[N+](C)(C)Cc1ccccc1 | 27.7 µM (active) and inactive | 
CCOC(=O)Cn1cccc1-c1nc(-c2ccc(OC)cc2)c(-c2ccc(OC)cc2)s1 | inactive | 
Cc1c(C)c2c(c(C)c1O)CC[C@@](C)(CCC[C@H](C)CCC[C@H](C)CCCC(C)C)O2 | inactive | 
CCN(CC)c1ccc2c(-c3ccc(S(=O)(=O)O)cc3S(=O)(=O)[O-])c3ccc(=[N+](CC)CC)cc-3oc2c1 | 11.2 µM (active) | 
O[C@@H]([C@H](O)[C@H](O)CBr)[C@H](O)CBr | inactive | 
